The values that follow come from PubChem BioAssay.

Activity calls are given as the source filed them.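 How the source made its calls, unless noted: active means compounds that lower survival of HCT116 colon cancer cells in the luminescence readout, no numeric limit stated; inactive means the rest.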

A short description of experiment [1]: Wnt pathway potentiators raising nuclear beta-catenin – imaging, WNT3A-conditioned medium, mouse C2C12, NPC library, primary screen (AID 1117326; in the data active means nuclear beta-catenin stimulation mostly above about 4.2%, no sharp cut-off; inactive means mostly below about 10%; further: reference of the scale not given here). Conditions: stronger effect = higher value.
A short description of experiment [2]: stimulators of insulin release from INS-1E, primary screen, cell-based, 5 mM glucose, NPC library (AID 1117329;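 active means compound raises insulin release from rat beta cells at 5 mM glucose, no numeric limit stated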; further: reference of the scale not given here). Conditions: rat INS-1E insulin secretion, at 10 µM, stronger effect = higher value.
A short description of experiment [3]: growth inhibition of GSK3B-pretreated HCT116 cells – cell-based, CellTiter-Glo, 0.2 to 20 µM (AID 1117336;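 active means compounds lowering colon cancer cell viability after pretreatment blocking the GSK3B kinase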). The conditions noted are these: HCT116 viability after GSK3B inhibitor, at 20 µM, stronger effect = higher value. For orientation: Cellular ATP, detected with luciferase, serves as a proxy for viable cell number.
The nature of experiment [4]: inhibition of endothelial tube formation, primary screen, imaging, VEGF stimulated, CD31 staining, tube area, NPC library (AID 1117340;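 active means compound that reduces growth-factor-driven endothelial tube area in a mixed cell culture, no cutoff stated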). Conditions: VEGF-stimulated ADSC/ECFC co-culture, at 10 µM, stronger effect = higher value.
The nature of experiment [5]: GLP1 release stimulators, primary, NCI-H716, NPC library (AID 1117341;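 active means compound raises GLP1 secretion from the human gut endocrine cells, with no numeric limit stated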; further: reference of the scale not given here). The conditions noted are these: NCI-H716 cells, at 10 µM, stronger effect = higher value.
The nature of experiment [6]: HCT116 colon cancer cell growth inhibition, primary screen, CellTiter-Glo luminescence, NPC library (AID 1117342). The conditions noted are these: at 20 µM (top of the series).
Experiment [7] can be described thus: reduced SW480 viability measured with CellTiter-Glo, NPC library, primary (AID 1117343;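 active means compounds that lower viability of the colon cancer cells in the luminescence readout, with no numeric limit stated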). Conditions: CellTiter-Glo luminescence; at 20 µM (top of the series).
Experiment [8] is described as follows: NPC library primary testing for decreased DLD-1 cell viability via CellTiter-Glo (AID 1117346;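 active means compounds that lower survival of DLD-1 colon cancer cells in the luminescence readout, no cutoff given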). The conditions noted are these: DLD-1 viability, CellTiter-Glo luminescence; at 20 µM (top of the series).

Turning to `CC(=O)OC[C@H]1O[C@@H](OC(C)=O)[C@H](OC(C)=O)[C@@H]1OC(C)=O`, the nuclear beta-catenin stimulation was -0.3% (inactive) in experiment [1] (at 10 µM) and -1.5% in experiment [1] (stimulation, at 2 µM). Further, the insulin secretion stimulation in experiment [2] was -1.25% (inactive). Moreover, the viability decrease in experiment [3] was -0.8% (inactive). The tube area decrease in experiment [4] was 9.6% (inactive). Moreover, the GLP1 secretion stimulation in experiment [5] is -1.3% (inactive). The inhibition of viability in experiment [6] is 12.6% (inactive). In addition, the viability decrease (inhibition) in experiment [7] was 13.1% (inactive); in experiment [8], 4.4% (inactive).

Regarding `O=C(c1ccccc1)C(O)c1ccccc1` (stereo not given), the nuclear beta-catenin stimulation is 0.5% (inactive) in experiment [1] (at 10 µM) and 0.8% in experiment [1] (stimulation, at 2 µM). In experiment [2], the insulin secretion stimulation is -1.6% (inactive). In addition, the viability decrease in experiment [3] is -1.05% (inactive). Moreover, the tube area decrease in experiment [4] is -9.2% (inactive). In experiment [5], the GLP1 secretion stimulation was -0.3% (inactive). Also, the inhibition of viability in experiment [6] was 2.8% (inactive). Besides, the viability decrease (inhibition) in experiment [7] is 9.2% (inactive); in experiment [8] it was 6.95% (inactive).

For the compound `Cc1c(C)n(Cc2ccccc2)c2ccc(C(=O)OCCN(C)C)cc12`, the nuclear beta-catenin stimulation in experiment [1] (at 10 µM) was 12.1% (inactive); in experiment [1] (stimulation, at 2 µM), -0.2%. The insulin secretion stimulation in experiment [2] is 79.2% (active). In addition, the viability decrease in experiment [3] is 90.9% (active). Further, the tube area decrease in experiment [4] is 29.5% (inactive). The GLP1 secretion stimulation in experiment [5] is 10.7% (inactive). In experiment [6], the inhibition of viability was 98.9% (active). Moreover, the viability decrease (inhibition) in experiment [7] was 88.7% (active); in experiment [8], 95% (active).

Regarding `Cc1ncc(CO)c(C=O)c1O`, the nuclear beta-catenin stimulation in experiment [1] (at 10 µM) is -0.2% (inactive); in experiment [1] (stimulation, at 2 µM) it was 0.6%. Further, the insulin secretion stimulation in experiment [2] was 2.8% (inactive). In addition, in experiment [3], the viability decrease was -8.9% (inactive). For the same compound, the tube area decrease in experiment [4] was -6.1% (inactive). Besides, in experiment [5], the GLP1 secretion stimulation is -2.6% (inactive). Also, the inhibition of viability in experiment [6] was 13.3% (inactive). Also, the viability decrease (inhibition) was 24.3% (inactive) in experiment [7] and -1.4% (inactive) in experiment [8].

Consider `COC(=O)C1=C(C)NC(COC(N)=O)=C(C(=O)OC(C)C)C1c1cccc(Cl)c1Cl` (stereo not given), for which the nuclear beta-catenin stimulation was 35.5% (inactive) in experiment [1] (at 10 µM) and 0.7% in experiment [1] (stimulation, at 2 µM). For the same compound, in experiment [2], the insulin secretion stimulation is 8.1% (inactive). Further, the viability decrease in experiment [3] is 94.6% (active). In experiment [4], the tube area decrease was 23.2% (inactive). In addition, in experiment [5], the GLP1 secretion stimulation was 0.3% (inactive). Further, the inhibition of viability in experiment [6] is 99.8% (active). Besides, the viability decrease (inhibition) is 123% (active) in experiment [7] and 68.5% (active) in experiment [8].

In the case of `CC(=O)Nc1ccc(OCCOCCOc2ccc(NC(C)=O)cc2)cc1`, the nuclear beta-catenin stimulation in experiment [1] (at 10 µM) is 0.3% (inactive); in experiment [1] (stimulation, at 2 µM), 0.3%. In addition, the insulin secretion stimulation in experiment [2] is -2.6% (inactive). The viability decrease in experiment [3] is 0.7% (inactive). Further, in experiment [4], the tube area decrease is -0.3% (inactive). Also, the GLP1 secretion stimulation in experiment [5] was -1.2% (inactive). The inhibition of viability in experiment [6] is -3.5% (inactive). Also, the viability decrease (inhibition) in experiment [7] is 11.3% (inactive); in experiment [8] it was -8.2% (inactive).

Take `C/C(=C(\CCO)SS/C(CCO)=C(\C)N(C=O)Cc1cnc(C)nc1N)N(C=O)Cc1cnc(C)nc1N`: the nuclear beta-catenin stimulation in experiment [1] (at 10 µM) is 0.2% (inactive); in experiment [1] (stimulation, at 2 µM), -0.9%. The insulin secretion stimulation in experiment [2] was 0.9% (inactive). Further, the viability decrease in experiment [3] was -14.3% (inactive). Besides, the tube area decrease in experiment [4] is -4.4% (inactive). Besides, in experiment [5], the GLP1 secretion stimulation is -0.7% (inactive). In addition, the inhibition of viability in experiment [6] was 0.6% (inactive). Further, the results for the viability decrease (inhibition) in experiment [7] and in experiment [8] were -11.8% (inactive) and 7.4% (inactive), respectively.

Regarding `O=C(O)Cc1cccc(-c2cc(CCCCCCc3ccc(O[C@H]4O[C@H](CO)[C@@H](O)[C@H](O)[C@@H]4O)c(-c4cccc(CC(=O)O)c4)c3)ccc2O[C@H]2O[C@H](CO)[C@@H](O)[C@H](O)[C@@H]2O)c1`, the nuclear beta-catenin stimulation is 0.7% (inactive) in experiment [1] (at 10 µM) and 1.4% in experiment [1] (stimulation, at 2 µM). Moreover, the insulin secretion stimulation in experiment [2] was 2.3% (inactive). Besides, in experiment [3], the viability decrease is -12.7% (inactive). Moreover, the tube area decrease in experiment [4] was -29% (inactive). Moreover, in experiment [5], the GLP1 secretion stimulation was 9.5% (inactive). Besides, in experiment [6], the inhibition of viability was -26.6% (inactive). Besides, the viability decrease (inhibition) is -24.6% (inactive) in experiment [7] and -14.9% (inactive) in experiment [8].

In the case of `Cc1onc(-c2c(F)cccc2Cl)c1C(=O)Cl`, the nuclear beta-catenin stimulation in experiment [1] (at 10 µM) was -0.1% (inactive); in experiment [1] (stimulation, at 2 µM), 0.5%. Further, the insulin secretion stimulation in experiment [2] is 1.1% (inactive). Moreover, in experiment [3], the viability decrease is -3.1% (inactive). Also, the tube area decrease in experiment [4] is -12.5% (inactive). Besides, the GLP1 secretion stimulation in experiment [5] was -1.4% (inactive). For the same compound, in experiment [6], the inhibition of viability is 0.4% (inactive). Moreover, the values for the viability decrease (inhibition) in experiment [7] and in experiment [8] were -2.6% (inactive) and 2.8% (inactive), respectively.

Take `CN[C@@H]1[C@H](O)[C@H](O[C@@H]2[C@H](O)[C@@H](O[C@H]3O[C@H]([C@@H](C)NC)CC[C@H]3N)[C@@H](N)C[C@H]2N)OC[C@]1(C)O`: the nuclear beta-catenin stimulation in experiment [1] (at 10 µM) was -0.1% (inactive); in experiment [1] (stimulation, at 2 µM) it was -0.4%. For the same compound, the insulin secretion stimulation in experiment [2] is 1.1% (inactive). Moreover, the viability decrease in experiment [3] is 7.9% (inactive). In experiment [4], the tube area decrease was 0.9% (inactive). In addition, the GLP1 secretion stimulation in experiment [5] was 2.8% (inactive). Moreover, the inhibition of viability in experiment [6] is 6.73% (inactive). For the same compound, the figures for the viability decrease (inhibition) in experiment [7] and in experiment [8] were 29.9% (inactive) and -5.6% (inactive), respectively.

Regarding `CC(=O)Oc1ccc(C(=C2CCCCC2)c2ccc(OC(C)=O)cc2)cc1`, the nuclear beta-catenin stimulation in experiment [1] (at 10 µM) is 0.2% (inactive); in experiment [1] (stimulation, at 2 µM) it was 1.4%. In addition, in experiment [2], the insulin secretion stimulation is -0.3% (inactive). In addition, the viability decrease in experiment [3] is 109% (active). Also, the tube area decrease in experiment [4] is 4.9% (inactive). For the same compound, in experiment [5], the GLP1 secretion stimulation was 7.4% (inactive). The inhibition of viability in experiment [6] was 112% (active). Further, the viability decrease (inhibition) in experiment [7] is 130% (active); in experiment [8], 102% (active).

For the compound `Cc1ncc(CO)c(CN)c1O`, the nuclear beta-catenin stimulation is 1.3% (inactive) in experiment [1] (at 10 µM) and 2.3% in experiment [1] (stimulation, at 2 µM). In addition, in experiment [2], the insulin secretion stimulation is 0.6% (inactive). Moreover, the viability decrease in experiment [3] is 4.25% (inactive). Also, the tube area decrease in experiment [4] is -13.4% (inactive). The GLP1 secretion stimulation in experiment [5] is 0.1% (inactive). The inhibition of viability in experiment [6] was -3.2% (inactive). The viability decrease (inhibition) in experiment [7] is 91.3% (active); in experiment [8], 9.5% (inactive).

As for `CC12C=CC(=O)C=C1CCC1C2C(O)CC2(C)C1CCC2(O)C(=O)COP(=O)(O)O` (stereo not given), the nuclear beta-catenin stimulation is 1.1% (inactive) in experiment [1] (at 10 µM) and 0.6% in experiment [1] (stimulation, at 2 µM). Moreover, in experiment [2], the insulin secretion stimulation was 1.5% (inactive). Further, the viability decrease in experiment [3] was -38.5% (inactive). The tube area decrease in experiment [4] was -3.4% (inactive). Moreover, the GLP1 secretion stimulation in experiment [5] is -2% (inactive). Besides, the inhibition of viability in experiment [6] is 1.57% (inactive). Besides, the viability decrease (inhibition) in experiment [7] is -2.1% (inactive); in experiment [8], -14.4% (inactive).

Regarding `O=C(Nc1ccc(Cl)cc1)Nc1ccc(Cl)c(Cl)c1`, the nuclear beta-catenin stimulation in experiment [1] (at 10 µM) was 35.1% (inactive); in experiment [1] (stimulation, at 2 µM), 0.3%. Also, the insulin secretion stimulation in experiment [2] is -3.4% (inactive). Moreover, the viability decrease in experiment [3] is 92.2% (active). The tube area decrease in experiment [4] was 103% (active). The GLP1 secretion stimulation in experiment [5] was -3.2% (inactive). The inhibition of viability in experiment [6] was 84.6% (active). For the same compound, the viability decrease (inhibition) in experiment [7] is 116% (active); in experiment [8], 94.1% (active).

Regarding `CCCCS(=O)(=O)N[C@@H](Cc1ccc(OCCCCC2CCNCC2)cc1)C(=O)O`, the nuclear beta-catenin stimulation in experiment [1] (at 10 µM) was 1.1% (inactive); in experiment [1] (stimulation, at 2 µM), -1.6%. Also, in experiment [2], the insulin secretion stimulation was 0.7% (inactive). The viability decrease in experiment [3] was 96.5% (active). Also, in experiment [4], the tube area decrease is -5.9% (inactive). Besides, the GLP1 secretion stimulation in experiment [5] was 5.3% (inactive). Further, the inhibition of viability in experiment [6] was 72.5% (active). For the same compound, the viability decrease (inhibition) in experiment [7] was 64.5% (active); in experiment [8], 50.1% (active).
